According to PubChem BioAssay:
Active and inactive are the calls of the source. Unless noted, no rule for the calls is given here.

Key:
[1] = A549 cell viability effects, profiling panel, calcein-AM fluorescence, 48 h, basal (AID 1162); conditions: higher = more signal; also: test concentration not given here
[2] = adipocyte viability effects, profiling panel, cell-based, 3T3-L1 adipocytes, calcein-AM fluorescence, 48 h, basal (AID 1163); conditions: 3T3-L1 adipocytes viability, higher = more signal; also: test concentration not given here
[3] = HepG2 cell viability effects, profiling panel, calcein-AM fluorescence, 48 h, basal (AID 1164); conditions: higher = more signal; also: test concentration not given here
[4] = MM1S cell viability effects, profiling panel, calcein-AM fluorescence, 48 h, basal (AID 1165); conditions: higher = more signal;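 also: viability of MM1S multiple myeloma cells under basal unstimulated conditions; test concentration not given here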
[5] = basal RPMI8226 viability, no added stimulus, profiling panel, cell-based, calcein-AM fluorescence, 48 h, PK04 Diversity Set (AID 1166); conditions: RPMI8226 myeloma viability, higher = more signal;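 also: cells grown under basal conditions without added stimulus; test concentration not given here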
[6] = basal HepG2 mitochondrial membrane potential changes, profiling panel, cell-based, JC-1 fluorescence, 24 h, 100 nL compound (AID 1167); conditions: higher = more signal; also: test concentration not given here
[7] = basal 3T3-L1 adipocyte mitochondrial potential changes, profiling panel, cell-based, JC-1 fluorescence, 3T3-L1 adipocytes, 24 h, 100 nL compound (AID 1168); conditions: JC-1 mitochondrial fluorescence, higher = more signal, called active from +8 up or from −8 down; also: test concentration not given here
[8] = basal RPMI8226 mitochondrial membrane potential changes, profiling panel, cell-based, JC-1 fluorescence, 24 h, 100 nL compound (AID 1169); conditions: RPMI8226 myeloma, JC-1 mitochondrial potential fluorescence, higher = more signal; also: test concentration not given here
[9] = basal MM1S mitochondrial membrane potential changes, profiling panel, cell-based, JC-1 fluorescence, 24 h, 100 nL compound (AID 1170); conditions: higher = more signal; also: test concentration not given here
[10] = A549 lung cancer cell viability effects, profiling panel, resazurin fluorescence, 24 h, PK04 Diversity Set (AID 1171); conditions: higher = more signal, called active from +8 up or from −8 down; also: test concentration not given here
[11] = HepG2 liver cancer cell viability effects, profiling panel, resazurin fluorescence, 24 h, PK04 Diversity Set (AID 1172); conditions: higher = more signal; also: test concentration not given here
[12] = basal S. cerevisiae growth modulation, no modifier, primary screen, OD600, strain BY4716, 24 h, basal condition (AID 1173); conditions: OD600, 24 h, higher = more signal, called active from +8 up or from −8 down
[13] = MM1S myeloma cell viability, profiling panel, resazurin fluorescence, basal, 24 h, PK04 Diversity Set (AID 1174); conditions: higher = more signal, called active from +8 up or from −8 down;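 also: MM1S multiple myeloma cell line; test concentration not given here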
[14] = molecular target: Dihydroorotate dehydrogenase (quinone), mitochondrial (Plasmodium falciparum (isolate 3D7)) (UniProt Q08210); test: PfDHODH enzyme inhibitors, primary screen, biochemical, C-terminal His tag, absorbance 600 nm (AID 1175); conditions: DCIP absorbance 600 nm, higher = more signal, called active from +8 up or from −8 down;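 also: recombinant parasite enzyme with a five histidine tag at its C terminus; test concentration not given here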
Chain of Dihydroorotate dehydrogenase (quinone), mitochondrial (Plasmodium falciparum (isolate 3D7)) (Q08210 whole entry, looked up): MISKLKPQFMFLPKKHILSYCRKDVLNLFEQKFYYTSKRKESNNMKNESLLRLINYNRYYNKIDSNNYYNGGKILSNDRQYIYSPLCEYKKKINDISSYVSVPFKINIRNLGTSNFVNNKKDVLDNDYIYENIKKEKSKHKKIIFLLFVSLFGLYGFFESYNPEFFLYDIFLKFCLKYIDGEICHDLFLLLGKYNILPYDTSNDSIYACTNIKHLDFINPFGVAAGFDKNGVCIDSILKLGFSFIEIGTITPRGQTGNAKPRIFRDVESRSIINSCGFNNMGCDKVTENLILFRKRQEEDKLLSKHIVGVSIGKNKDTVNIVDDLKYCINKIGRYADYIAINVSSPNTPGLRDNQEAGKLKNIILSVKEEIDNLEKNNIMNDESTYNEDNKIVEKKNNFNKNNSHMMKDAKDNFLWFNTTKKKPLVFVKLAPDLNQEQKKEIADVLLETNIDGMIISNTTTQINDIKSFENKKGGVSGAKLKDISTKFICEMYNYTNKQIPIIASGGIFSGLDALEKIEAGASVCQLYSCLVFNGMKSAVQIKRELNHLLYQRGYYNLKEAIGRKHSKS

[15] = P. aeruginosa biofilm formation inhibitors, primary screen, strain PAO1, LB-PBS medium, absorbance 600 nm (AID 1176); also: test concentration not given here; conditions: P. aeruginosa PAO1 growth/biofilm, A600, 12 h; higher = more signal
[16] = S. cerevisiae RM11-1a growth modifiers, primary screen, strain RM11-1a, OD600, basal, 24 h (AID 1177); conditions: OD600, 24 h, higher = more signal, called active from +8 up or from −8 down;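 also: cultures grown under basal conditions with no added stressor; test concentration not given here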
[17] = E. coli acrAB mutant growth effects, primary screen, E. coli filamentation inducers, strain DRC39, OD650, 24 h (AID 1178); conditions: higher = more signal, called active from +8 up or from −8 down;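 also: growth measured as culture turbidity by optical density at 650 nm; test concentration not given here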
[18] = E. coli acrAB mutant growth effects, primary screen, E. coli filamentation inducers, strain DRC39, OD650, 48 h (AID 1179);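 also: screen aims at cell division blockers that make cells filament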; conditions: E. coli DRC39 delta-acrAB growth, higher = more signal, called active from +8 up or from −8 down
[19] = RPMI8226 myeloma cell viability, profiling panel, resazurin fluorescence, basal, 24 h, PK04 Diversity Set (AID 1180); conditions: higher = more signal;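 also: RPMI8826 multiple myeloma cell line at 5000 cells per well; test concentration not given here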
[20] = molecular target: E3 ubiquitin-protein ligase XIAP (Homo sapiens) (UniProt P98170); test: XIAP binders, primary screen, biophysical, small-molecule microarray, fluorescence 635 nm (AID 1181); conditions: small-molecule microarray binding, higher = more signal;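 also: score merges 667 nm emission and signal to noise over triplicate slides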
Chain of E3 ubiquitin-protein ligase XIAP (Homo sapiens) (P98170 whole entry, looked up): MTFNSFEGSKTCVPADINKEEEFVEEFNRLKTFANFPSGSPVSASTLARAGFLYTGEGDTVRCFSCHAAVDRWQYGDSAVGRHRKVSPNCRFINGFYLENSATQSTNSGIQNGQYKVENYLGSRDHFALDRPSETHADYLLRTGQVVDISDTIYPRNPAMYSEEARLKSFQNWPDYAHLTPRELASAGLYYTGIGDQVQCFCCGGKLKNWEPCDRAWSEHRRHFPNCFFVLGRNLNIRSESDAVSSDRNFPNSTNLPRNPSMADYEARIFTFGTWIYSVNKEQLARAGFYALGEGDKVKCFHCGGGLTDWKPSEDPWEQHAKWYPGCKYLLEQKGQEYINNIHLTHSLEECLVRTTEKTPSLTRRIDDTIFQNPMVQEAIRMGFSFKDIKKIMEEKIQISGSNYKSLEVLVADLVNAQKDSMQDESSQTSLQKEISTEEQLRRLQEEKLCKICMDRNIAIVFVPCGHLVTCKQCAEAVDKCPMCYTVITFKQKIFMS

Compound	z-score [1]	z-score [2]	z-score [3]	z-score [4]	z-score [5]	z-score [6]	z-score [7]	z-score [8]	z-score [9]	z-score [10]	z-score [11]	z-score [12]	z-score [13]	composite z-score [14]	z-score [15]	z-score [16]	z-score [17]	z-score [18]	z-score [19]	composite z-score [20]
CON=Cc1ccc(C(=O)N2[C@H](c3ccc(C)cc3)[C@@H](C)CC[C@H]2C(=O)OC)cc1	0.281	0.0609	-0.296	0.336	0.0411	0.129	0.345 (inactive)	0.344	1.07	1.03 (inactive)	0.259	-2.35 (inactive)	0.37 (inactive)	0.442 (inactive)	-0.066 (inactive)	-0.308 (inactive)	0.743 (inactive)	0.0138 (inactive)	0.589	-0.0559
C[C@H]1CC[C@H]2C(=O)OC(CO)CN2[C@@H]1c1ccc(Br)cc1 (stereo not given in full)	0.228	0.764	-0.592	-2.22	0.0966	0.292	-0.18 (inactive)	0.859	0.23	0.746 (inactive)	0.228	-1.23 (inactive)	-0.0363 (inactive)	-0.0747 (inactive)	0.967 (inactive)	-0.373 (inactive)	-0.472 (inactive)	-0.304 (inactive)	0.979	0.213
Cn1c(=O)n2n(c1=O)[C@H]1[C@H](O)[C@@H]3O[C@@H]3C(=NOCc3ccccc3)[C@H]1CC2	0.102	-0.48	0.316	0.0846	-0.548	-0.141	-0.383 (inactive)	-0.0104	-0.338	-0.508 (inactive)	0.0287	0.0108 (inactive)	-0.189 (inactive)	-1.08 (inactive)	-0.0242 (inactive)	-0.186 (inactive)	-0.289 (inactive)	-0.265 (inactive)	-0.336	-0.222
COC(=O)[C@@H]1CC[C@H](C)[C@@H](c2ccc(C)cc2)N1C(=O)c1ccc(C=NO[C@H](C)c2cn([C@H](CO)Cc3ccccc3)nn2)cc1	0.354	0.747	-1.31	0.005	-2.98	-0.701	-1.55 (inactive)	-0.041	0.697	-0.0166 (inactive)	-1.32	0.0789 (inactive)	0.534 (inactive)	0.271 (inactive)	-0.598 (inactive)	0.59 (inactive)	-1.28 (inactive)	-1.03 (inactive)	0.641	-0.102
COc1cc(O)c(C(=O)C=Cc2ccc3c(c2)OCO3)c(OC)c1	-0.553	0.154	-0.932	-1.62	-1.36	-0.591	-0.646 (inactive)	-0.23	-0.533	0.0731 (inactive)	0.0215	1.12 (inactive)	-0.307 (inactive)	1.06 (inactive)	1.2 (inactive)	2.31 (inactive)	-0.45 (inactive)	-1.04 (inactive)	-0.144	0.215
CCOC(=O)NN=C1C[C@@H](O)[C@@H](O)[C@@H]2[C@@H]3C(=O)N([C@@H](C)c4ccccc4)C(=O)[C@@H]3CC[C@@H]12	0.0669	-1.33	-0.624	0.372	-0.112	-0.369	-0.878 (inactive)	-0.92	-0.834	0.4 (inactive)	0.13	-0.608 (inactive)	-0.371 (inactive)	-0.0776 (inactive)	-0.72 (inactive)	-0.645 (inactive)	-0.654 (inactive)	-0.23 (inactive)	-0.436	-0.202
COC(=O)[C@@H]1CC[C@H](C)[C@@H](c2ccc(C)cc2)N1C(=O)c1ccc(C=NO[C@H](C)c2cn([C@@H]3COC[C@H]3O)nn2)cc1	0.278	-1.16	-0.482	0.673	-0.486	-1.12	-0.579 (inactive)	-0.916	-0.985	0.339 (inactive)	-0.324	-0.225 (inactive)	-0.943 (inactive)	0.0465 (inactive)	0.289 (inactive)	1.17 (inactive)	0.879 (inactive)	0.246 (inactive)	-0.798	0.199
COc1ccc(O[C@H]2C=C[C@@H](c3ccccc3)O[C@@H]2CON=C(C)CCC(=O)OC[C@H]2O[C@H](c3ccccc3)C=C[C@@H]2Oc2ccc(OC)cc2)cc1	-0.094	-0.603	-0.144	-1.44	-0.31	1.08	0.244 (inactive)	0.534	-0.492	0.305 (inactive)	0.319	0.917 (inactive)	0.427 (inactive)	-0.497 (inactive)	-0.868 (inactive)	1.26 (inactive)	0.277 (inactive)	0.434 (inactive)	0.476	-0.195
O=C1C=C[C@@H](O)[C@@H]2[C@@H]3C(=O)N(C[C@@H]4CCCO4)C(=O)[C@@H]3CC[C@@H]12	-0.663	0.316	0.324	-0.121	0.757	1.09	0.0236 (inactive)	-0.643	0.744	-0.379 (inactive)	0.111	0.499 (inactive)	0.561 (inactive)	-0.0546 (inactive)	-0.425 (inactive)	0.0539 (inactive)	0.117 (inactive)	-0.282 (inactive)	0.91	0.0032
COC(=O)[C@@H]1CC[C@H](C)[C@@H](c2ccc(C)cc2)N1C(=O)c1ccc(C=NOC[C@@H](C)[C@H](OCc2ccccc2)C(C)C)cc1	0.188	0.903	2.13	-0.168	-0.0791	1.6	-0.483 (inactive)	-0.998	-1.01	-1.19 (inactive)	-0.625	-2.56 (inactive)	-0.795 (inactive)	-0.869 (inactive)	-1.16 (inactive)	-2.18 (inactive)	0.413 (inactive)	-1.07 (inactive)	-0.987	-0.135
CO[C@H]1COC(=O)[C@@H]2CCCN2C(=O)CC=C[C@@H](C)[C@H](OC)COC(=O)[C@@H](OCc2ccccc2)C=C[C@@H]1C	-0.622	0.852	0.305	0.41	-0.697	0.887	0.377 (inactive)	0.0666	-0.305	0.0375 (inactive)	-0.416	-1.72 (inactive)	1.58 (inactive)	-2.88 (inactive)	-1.01 (inactive)	-0.965 (inactive)	0.421 (inactive)	0.29 (inactive)	0.552	-0.284
O=C1CCCC=C1C(CCc1ccccc1)OC(=O)c1ccc(Br)cc1 (stereo not given)	-0.281	0.893	-0.318	-3.42	-2.69	-0.158	-1.15 (inactive)	-0.619	-0.127	-0.251 (inactive)	-0.0575	-0.744 (inactive)	-0.688 (inactive)	-1.19 (inactive)	1.18 (inactive)	-0.0079 (inactive)	-0.147 (inactive)	-0.247 (inactive)	0.504	0.289
O=C(NN=C1C[C@@H](O)[C@@H](O)[C@@H]2[C@@H]3C(=O)N(Cc4ccccc4)C(=O)[C@@H]3CC[C@@H]12)OCc1ccccc1	0.272	-0.201	-0.258	0.372	0.582	1.23	0.806 (inactive)	-0.37	-1.53	-0.534 (inactive)	0.348	-1.17 (inactive)	0.0873 (inactive)	-1.65 (inactive)	0.352 (inactive)	-0.139 (inactive)	0.851 (inactive)	0.279 (inactive)	0.131	-0.0344
CC(C)=NO[C@H](C)c1cn([C@H](CO)Cc2ccccc2)nn1	0.373	0.232	-0.121	-0.0735	-0.33	-0.312	-0.41 (inactive)	0.155	1.11	0.268 (inactive)	0.0622	-0.489 (inactive)	-0.11 (inactive)	-0.784 (inactive)	0.204 (inactive)	-0.493 (inactive)	0.517 (inactive)	-1.91 (inactive)	0.672	-0.0538
COc1ccc(C#C[C@@H]2C=C[C@H](OC(C)=O)[C@@H](COC(C)=O)O2)cc1	-0.142	0.49	0.419	-3.54	-2.65	-1.52	-0.197 (inactive)	-0.437	-2.68	-0.0296 (inactive)	0.0002	-1.59 (inactive)	-2.77 (inactive)	-0.531 (inactive)	0.0372 (inactive)	-0.939 (inactive)	0.746 (inactive)	0.348 (inactive)	-1.49	-0.0801
COC(=O)[C@H]1[C@@H](O)[C@@]2(O)c3ccccc3O[C@@]2(c2ccccc2)[C@@H]1c1ccccc1	-0.895	-0.535	-2.85	-2.81	-3.1	-1.85	-0.144 (inactive)	-0.231	-0.341	-0.146 (inactive)	-0.314	0.358 (inactive)	-0.683 (inactive)	0.154 (inactive)	-0.175 (inactive)	0.653 (inactive)	-0.306 (inactive)	-0.446 (inactive)	-0.857	-0.173
CC(C)(C)N1C(=O)[C@H]2[C@H]3[C@H](O)[C@H](O)CC(=NOCc4ccccc4)[C@H]3CC[C@H]2C1=O	0.156	-0.503	-1.11	0.166	-0.946	-0.736	0.536 (inactive)	-0.492	0.0361	0.727 (inactive)	-0.211	-0.565 (inactive)	0.0488 (inactive)	-0.192 (inactive)	-0.237 (inactive)	-0.786 (inactive)	0.184 (inactive)	0.332 (inactive)	0.237	-0.102
CC(C)(C)N1C(=O)[C@H]2[C@H]3[C@H](O)C=CC(=O)[C@@H]3CC[C@H]2C1=O	-0.269	0.815	0.282	0.326	0.311	0.102	-0.211 (inactive)	-0.0172	1.19	0.0796 (inactive)	0.136	1.48 (inactive)	0.469 (inactive)	0.237 (inactive)	-0.118 (inactive)	0.846 (inactive)	-0.278 (inactive)	-0.231 (inactive)	0.467	-0.102
